FLuc counter = qHTS profiling assay for firefly luciferase inhibitor/activator using purifed enzyme and Km concentrations of substrates (counterscreen for miR-21 project); 360,000 compounds, 6.9% hits; Luciferin 4-monooxygenase (Photinus pyralis), P08659; purified FLuc, Km substrates, luminescence inhibition; Potency, µM (highest dose often 57.5 µM), for inactives: at the top dose activity change, negative = inhibition, usual class: inhibitors; AID 588342, 2011;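 also: plate controls were vehicle for no effect and reference inhibitor for full effect; nearly all actives have a fitted effect of over 55% in size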
Target sequence (P08659 whole entry, looked up): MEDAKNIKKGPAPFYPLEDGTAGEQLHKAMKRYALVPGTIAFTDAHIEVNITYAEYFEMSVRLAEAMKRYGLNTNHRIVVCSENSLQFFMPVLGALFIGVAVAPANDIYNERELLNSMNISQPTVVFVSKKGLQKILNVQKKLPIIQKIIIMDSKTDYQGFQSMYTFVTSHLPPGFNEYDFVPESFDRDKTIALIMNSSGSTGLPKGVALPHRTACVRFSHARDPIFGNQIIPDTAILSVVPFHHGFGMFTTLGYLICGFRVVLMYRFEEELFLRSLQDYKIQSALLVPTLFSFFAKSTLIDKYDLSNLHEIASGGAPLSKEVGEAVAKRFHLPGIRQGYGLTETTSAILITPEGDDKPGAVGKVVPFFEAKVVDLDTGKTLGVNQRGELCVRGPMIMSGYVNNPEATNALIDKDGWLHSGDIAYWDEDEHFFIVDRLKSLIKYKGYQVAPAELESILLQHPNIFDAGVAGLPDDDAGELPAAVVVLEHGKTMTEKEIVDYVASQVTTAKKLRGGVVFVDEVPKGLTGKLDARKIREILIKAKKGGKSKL
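Purified P. pyralis luciferase, 10 nM final, with Km-level 10 uM D-luciferin and 10 uM ATP in 50 mM Tris acetate pH 7.5, 10 mM Mg acetate, 0.01% Tween-20, 0.05% BSA; 6-point qHTS titration about 60 µM downward; luminescence read.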
Rab9 prom act = qHTS Assay for Rab9 Promoter Activators | Potency, µM (series often up to 9.22 µM), without a hit: at the top dose activation, negative = inhibition, hits mostly activators | Huh7 Rab9 promoter-luciferase reporter, luminescence, 24 h | 320,000 compounds, 2.8% hits; also: % of control where 0% means no effect; nearly all actives have a fitted effect of over 60% in size
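Cell-based reporter: Huh7 stable for Rab9 promoter-driven luciferase, plated in reduced-serum medium with 10% FBS at 1500 cells/well, compound-treated 24 h at 37 °C, luminescence read after 10 min reagent.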
KinaseGlo FLuc = Counterscreen for Luciferase (Kinase-Glo TM) Inhibition; Kinase-Glo luciferase, ATP luminescence, 8 min; AID 1379, 2008; Luciferin 4-monooxygenase (Photuris pensylvanica), Q27757; Potency, µM (highest dose often 38.3 µM), for the others: at the top dose activity change, negative = inhibition, most hits filed as inhibitors; 200,000 compounds, 0.28% hits; also: % is scaled to controls: 0 for no effect and ±100 for the full control effect; nearly all actives have a fitted effect of over 60% in size
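Kinase-Glo luciferase light output from ATP and luciferin was measured with 10 uM ATP, within the enzyme's linear range. Buffer: 50 mM imidazole pH 7.2, 50 mM KCl, 7 mM MgCl2, 0.01% Tween 20, 0.05% BSA; luminescence read after 8 min at ambient temperature.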
ELG1 genotoxic = qHTS screen for small molecules that induce genotoxicity in human embryonic kidney (HEK293T) cells expressing luciferase-tagged ELG1; HEK293T ELG1-luciferase reporter, luminescence, 16 h; Potency, µM (top dose mostly 46 µM), for the others: at the top dose activity change, positive = activation, actives largely listed as activators; 330,000 compounds, 1.3% hits; AID 504466, 2011; also: % of control where 0% means no effect; nearly all actives have a fitted effect of over 60% in size
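Step 1: seed 2,000 HEK293T ELG1-luciferase cells per well. Step 2: add compound or DMSO, incubate 16 hr at 37 °C. Step 3: ONE-Glo, 30 min at room temperature, read luminescence.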
NPC1 prom act = qHTS Assay for NPC1 Promoter Activators | Huh7 NPC1 promoter luciferase reporter, 24 h | Potency, µM (series often up to 9.22 µM), for inactives: top-dose activation, hits mostly activators | 320,000 compounds, 2.4% hits; also: % of control where 0% means no effect; nearly all actives have a fitted effect of over 60% in size
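Quantitative HTS used a cell-based reporter: Huh7 cells stably bearing the NPC1 promoter upstream of luciferase were treated with compounds for 24 h, and promoter activation was read as luminescence.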
SMN2 splice up = qHTS Assay for Enhancers of SMN2 Splice Variant Expression; HEK293 SMN2-luciferase splicing reporter, luminescence, 30-36 h; Potency, µM (highest dose often 46.1 µM), inactives show at the top dose activity change, positive = activation, most hits filed as activators; 210,000 compounds, 2.8% hits; AID 1458, 2008; also: % of control where 0% means no effect; nearly all actives have a fitted effect of over 55% in size
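HEK293 cells carry an SMN2 […]–luciferase reporter in which exon 7 inclusion puts luciferase in frame. Cells were plated 10-12 h before compound addition, then incubated 30-36 h at 37C. ONE-Glo luminescence was read; sodium butyrate at 4.5 mM final served as control.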
* = called active by the depositor; ? = inconclusive; . = not tested or not shown; [ ] = another dose, or the depositor's remark. In the library only some 7.3% were active in any assay of this set; here they are far more common. Calls follow the shape of the dose curve; as a rule, active = well fitted curve in the direction sought with a large enough effect; inconclusive = small, poorly fitted or top-dose-only effect, or another doubt; inactive = no such curve, though single readings can be large; an effect the other way counts as inactive or inconclusive. Potency is read from the fitted curve at half-maximal effect.

SMILES	FLuc counter	Rab9 prom act	KinaseGlo FLuc	ELG1 genotoxic	NPC1 prom act	SMN2 splice up
O=C(/C=C/c1ccc(Cl)cc1Cl)c1nc2ccccc2[nH]1	0.24µM*	0%	-4%	2%	0%	-29%
O=C(COC(=O)/C=C/c1ccccc1[N+](=O)[O-])Nc1ccc(OCc2ccccc2)cc1	1%	?	0%	?	?	13µM*
CCC(C)(C)C1CCc2c(sc(NC(=O)c3cccs3)c2C(N)=O)C1 (configuration not stated)	?	22%	0%	17%	11%	-13%
O=C(O)c1cc(-c2ccco2)nc2ccc(Br)cc12	19µM*	-5%	-2%	-6%	0%	0%
N#C/C(=C/c1ccc(N2CCOCC2)o1)c1nc2ccccc2[nH]1	0.54µM*	1µM*	-19%	2.3µM*	3.5µM*	2µM*
O=C1/C(=C/c2ccc(O)c(O)c2)SC(=S)N1Nc1ccccc1	19µM*	-7%	.	-8%	-21%	.
O=C(Nc1ccc(Cl)cc1)c1ccco1	17µM*	?	.	?	2.8µM*	.
CCOC(=O)NC(=O)CSc1nc(C)cc(C)c1C#N	?	1.6µM*	-1%	5.8µM*	2.5µM*	112%
CN1CCN(C(=O)c2cn(-c3ccccc3)nc2-c2cccs2)CC1	?	-2%	-2%	-5%	0%	8%
COC(=O)CCC(=O)c1oc2ccc(OC)cc2c1N	3.4µM*	4.5µM*	2%	3.7µM*	2.5µM*	?
CC(C)c1noc(-c2ccccc2OCC(=O)Nc2cccc([N+](=O)[O-])c2)n1	-8%	.	.	.	.	.
COC(=O)C1=C(O)/C(=C\c2sccc2C)N=C1C	?	-3%	-2%	1%	-1%	1%
CCCC[C@]12Cc3cc(C#N)ccc3C(O1)c1c(cc(-c3ccccc3)oc1=O)O2	0%[11.5 µM]	-5%[1.84 µM]	.	.	0%[1.84 µM]	.
CCOc1ccc(Nc2cc(C)c3ccccc3n2)cc1	17µM*	?	.	11%	21%	.
Cc1ccccc1OCC(=O)Nc1cccc(NC(=O)c2ccco2)c1	11µM*	?	-6%	-5%	-2%	-4%
CC(=O)NC1=NC(=O)/C(=C/c2cc(C)n(-c3cccc(C(=O)O)c3)c2C)S1	15µM*	-7%	.	0%	-8%	.
COc1ccc(C(=O)NCCn2cc(SCC(=O)NCC3CCCO3)c3ccccc32)cc1 (configuration not stated)	-12%	-1%	.	-4%	1%	.
COC(=O)CNC(=S)NC(=O)c1ccc(C(C)(C)C)cc1	13µM*	-2%	-2%	5%	-1%	2%
O=C(Nc1nc2cc3c(cc2s1)OCO3)c1cccc(N2C(=O)CCC2=O)c1	0.95µM*	29%	.	8%	24%	.
N#C/C(=C\c1ccc(O)c(O)c1)C(=O)NCCCCc1ccccc1	.	.	-2%	.	.	.
Cc1ccnc(NC(=O)c2ccc3c(c2)OCO3)c1	2.1µM*	0.45µM*	13µM*	?	0.5µM*	.
COc1ccc(C2=NN(CCC(=O)NCCc3ccccc3)C(=O)CC2)cc1	-7%	.	.	.	.	.
O=C(O)/C=C/C(=O)c1ccc(O)cc1	-1%	1%	.	0%	-4%	.
O=C(O)Cc1sc(Nc2ccccc2Cl)nc1-c1ccccc1	3.4µM*	.	.	.	.	69%
CCCn1c(CCC(=O)Nc2cc(Cl)c(OC)cc2OC)nc2cccnc21	2%	.	.	.	.	13%
SMILES	FLuc counter	Rab9 prom act	KinaseGlo FLuc	ELG1 genotoxic	NPC1 prom act	SMN2 splice up
COc1cccc(C(=O)Nc2ccc(NC(=O)C3CC3)nc2)c1	-2%	3%	.	3%	-2%	.
Cc1nn(-c2ccccc2)c(Cl)c1/C=N/O	?	0%	-3%	8%	-6%	?
Cc1cc(SCC(=O)c2ccccc2)n2ncc(-c3ccccc3)c2n1	9.5µM*	3.5µM*	.	9%	5µM*	.
CC(C)C[C@@H](CC(=O)N[C@@H](CCC(=O)O)CC(=O)O)NC(=O)[C@@H]1CNCC[C@H]1NC(=O)C[C@H](CCCN)NC(=O)C[C@H](Cc1ccccc1)NC(=O)[C@@H]1CNCC[C@H]1N	.	.	1%	.	.	6%
COC(=O)C(c1ccc(OC)c(OC)c1)C1c2ccccc2C=C(C)N1C(=O)OC (configuration not stated)	.	.	-3%	.	.	6%
O=C(Nc1ccc(Br)cc1)C1CCN(c2ncccn2)CC1	-1%	.	.	.	.	-3%
CCOc1ccc(CNC(=O)COc2cc(=O)n(C)c3ccccc23)cc1	-6%	.	.	.	.	4%
COc1ccc(C)c2sc(=NC(=O)C(C)C)n(C)c12	-1%	2%	2%	2%	6%	-16%
Cc1ccc(C2=NN(CC(=O)NCCCN(CC(C)C)CC(C)C)C(=O)CC2)cc1	2%	.	.	.	.	.
O=C(c1ccc2c(c1)CCN2S(=O)(=O)c1ccc(Cl)cc1)N1CCN(c2ccccc2F)CC1	-7%	.	.	.	.	-19%
CCOc1ccc2cc(C#N)c(SCC(=O)N3CCC(C)CC3)nc2c1	0%	-4%	0%	1%	-1%	4%
O=c1[nH]ncc2ccccc12	.	.	.	.	.	4%
N=c1c2c3c(sc2nc2n1CCCCC2)CCCCC3	17µM*	?	-1%	?	?	6%
CNC(=O)c1c(NC(=O)C2=COCCO2)sc2c1CCC(C)C2 (configuration not stated)	2.7µM*	20%	.	14%	-1%	.
COC(=O)c1ccc(-c2nc3ccc(C)cc3o2)cc1	1.2µM*	?	-2%	?	?	4.5µM*
O=Cc1ccc(OCc2ccc3ccccc3c2)cc1	5.4µM*	?	.	?	15%	.
Cc1nn(-c2ccccc2)c(Cl)c1/C=N/Nc1ccc(Cl)c(C(=O)O)c1	0.6µM*	0.079µM*	-5%	0.18µM*	0.089µM*	0.45µM*
Clc1ccccc1OCc1nn2c(-c3ccncc3)nnc2s1	1%	-2%	-3%	-3%	0%	-12%
C/C(N)=C(/C#N)C(=O)CSc1nnc(Nc2cccc(C)c2)s1	5.4µM*	?	2%	?	?	16µM*
Cc1cc(C(=O)Nc2ccccn2)cs1	11µM*	1.4µM*	?	?	1.4µM*	7.9µM*
COc1ccc2c(c1)O[C@@H](c1ccc3c(c1)OCO3)[C@H](OC(=O)N[C@H]1CCCc3ccccc31)C2=O	.	.	5%	.	.	-4%
CC(C)(C)c1ccc(/C=N/Nc2cccc(C(=O)O)c2)cc1	0.17µM*	1.1µM*	-2%	0.15µM*	0.5µM*	0.1µM*
CCc1ccc(/C=C2\SC(=S)N(CCCC(=O)Nc3ccccn3)C2=O)cc1	15µM*	-20%	-4%	-1%	-21%	-57%
CCOC(=O)c1c(NC(=O)CCCOc2ccc(Cl)cc2)sc2c1CCC2	-1%	.	.	.	.	1%

Source: PubChem
